Test results from PubChem BioAssay AID2578 (National Center for Advancing Translational Sciences (NCATS), 2010).
A number with no mark means an inactive call. Calls come from the whole dose curve; as a rule, active = well fitted curve in the direction sought with a large enough effect; inactive = no such curve, though single readings can be large or run the other way.

The molecules below were run against Alpha-galactosidase A (Homo sapiens) (UniProt P06280) (assay: qHTS Assay for Inhibitors and Activators of N370S glucocerebrosidase as a Potential Chaperone Treatment of Gaucher Disease: Alpha-Galactosidase Counterscreen). Conditions: purified enzyme, 4-MU-alpha-Gal fluorescence, 20 min; series mostly up to 57.5 µM; activity change, negative = inhibition: at the top concentration.
Chain of Alpha-galactosidase A (Homo sapiens) (P06280 whole entry, looked up): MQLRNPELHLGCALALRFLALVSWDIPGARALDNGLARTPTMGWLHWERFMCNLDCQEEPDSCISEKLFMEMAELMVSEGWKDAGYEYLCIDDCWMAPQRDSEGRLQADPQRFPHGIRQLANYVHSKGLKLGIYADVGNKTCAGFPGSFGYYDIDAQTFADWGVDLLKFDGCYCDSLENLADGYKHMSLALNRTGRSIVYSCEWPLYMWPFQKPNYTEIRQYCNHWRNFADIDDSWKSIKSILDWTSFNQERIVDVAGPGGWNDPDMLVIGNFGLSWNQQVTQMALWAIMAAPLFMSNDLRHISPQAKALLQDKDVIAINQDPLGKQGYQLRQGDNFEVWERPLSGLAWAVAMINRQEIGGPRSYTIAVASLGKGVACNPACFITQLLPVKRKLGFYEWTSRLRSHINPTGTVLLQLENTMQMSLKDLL
Description: NIH Chemical Genomics Center [NCGC] NIH Molecular Libraries Probe Production Centers Network [MLPCN] MLPCN Grant: MH086442-01 Assay Submitter (PI): Wei Zheng Glucocerebrosidase (GC) catalyzes the hydrolysis of beta-glucocerebroside to glucose and ceramide in lysosomes. Mutations in the glucocerebrosidase gene result in Gaucher disease, an autosomal recessive lysosomal storage disorder. Many of the mutations encountered in patients with Gaucher disease are missense alterations that may cause misfolding, decreased stability and/or mistrafficking of this lysosomal protein. […] These inhibitors include iminosugar analogs and three non-iminosugar inhibitors identified from a previous HTS of 62,000 compounds with the wild type recombinant enzyme. However, the enhancement of enzyme activity by the chaperone action of an enzyme inhibitor must be balanced against the direct inhibition of the enzyme. An enzyme activator could also function as a chaperone by binding to the enzyme and helping to correct its misfolding and mistrafficking. While activators for GC have not yet been identified, they may have better therapeutic potential than inhibitors. Therefore the discovery and development of chemical activators may provide a new strategy for the chaperone therapy. To characterize compound selectivity, selected hits from the primary screen were screened against purified alpha-galactosidase, a related sugar hydrolase. Alpha-galactosidase is a homodimeric glycoprotein that hydrolyzes the terminal alpha-galactosyl moieties from glycolipids and glycoproteins.
NCGC Assay Protocol Summary: This is a fluorogenic enzyme assay with 4-Methylumbelliferyl alpha-D-galactopyranoside as the substrate and human […] as the enzyme preparation. Upon the hydrolysis of this fluorogenic substrate, the resulting product, […]. 4-Methyllumbelliferone, can be excited at 365 nm and emits at 440 nm. This fluorescence which can be detected by a standard fluorescence plate reader. Data were normalized to the controls for basal activity (without enzyme) and 100% activity (with enzyme). In the AC50 values were determined from concentration-response data modeled with the standard Hill equation. Assay buffer: 50 mM citric acid (titrated with potassium phosphate to pH 4.5), 0.005% Tween-20, pH 4.5. (pH 4.5 is an optimal condition for this enzyme assay) 1536-well assay protocol for the human alpha-galactosidase: (1) Add 2 ul/well of enzyme (12 nM final) (2) Add 23 nL compounds in DMSO solution. The final titration was 0.7 nM to 77 uM. (3) Add 1 ul of substrate ([…]) (4) Incubate at room temperature for 20 min. (5) Add 2 ul stop solution (1M NaOH and 1M Glycine mixture, pH 10) (6) Detect the assay plate in a ViewLux plate reader (PerkinElmer) with Ex=365 nm and Em=440nm. Keywords: MLSMR, MLPCN, NIH Roadmap, qHTS, NCGC, : Alpha-galactosidase, Fabry Disease, pharmacological chaperone, chaperone therapy
In the case of CC(=O)c1ccc(S(=O)(=O)N2CCN(c3nc(-c4ccccc4)nc4ccccc34)CC2)cc1, the “activity change, negative = inhibition” value is reported as -2.18%. With O=S(=O)(c1cccc(C(F)(F)F)c1)N1CCN(c2nc(-c3cccs3)nc3ccccc23)CC1 the “activity change, negative = inhibition” value was -4.24%. With N#Cc1ccc(S(=O)(=O)N2CCN(c3nc(-c4cccs4)nc4ccccc34)CC2)cc1 the “activity change, negative = inhibition” value was -2.99%. With O=S(=O)(c1ccc2c(c1)CCCC2)N1CCN(c2nc(-c3cccs3)nc3ccccc23)CC1 the “activity change, negative = inhibition” value was -4.94%. In the case of O=S(=O)(c1ccc(C(F)(F)F)cc1)N1CCN(c2nc(-c3cccs3)nc3ccccc23)CC1, the “activity change, negative = inhibition” value is reported as -9.68%. With O=[N+]([O-])c1ccc(S(=O)(=O)N2CCN(c3nc(-c4ccccc4)nc4ccccc34)CC2)cc1 the “activity change, negative = inhibition” value was -5.35%. In the case of O=S(=O)(c1cccc(C(F)(F)F)c1)N1CCN(c2nc(-c3ccccc3)nc3ccccc23)CC1, the “activity change, negative = inhibition” value is reported as -10.1%. With O=S(=O)(c1ccc(F)cc1)N1CCN(c2nc(-c3cccs3)nc3cc(Cl)ccc23)CC1 the “activity change, negative = inhibition” value was -15.3%. With O=S(=O)(c1ccccc1)N1CCN(c2nc(-c3ccc(F)cc3)nc3cc(Cl)ccc23)CC1 the “activity change, negative = inhibition” value was -1.96%. With CCOC(=O)c1ccc(S(=O)(=O)N2CCN(c3nc(-c4cccs4)nc4ccccc34)CC2)cc1 the “activity change, negative = inhibition” value was -9.25%. For COc1ccc(-c2nc(N3CCN(S(=O)(=O)c4ccc(C)cc4)CC3)c3ccccc3n2)cc1, the “activity change, negative = inhibition” value was -1.79%. In the case of O=S(=O)(c1ccccc1C(F)(F)F)N1CCN(c2nc(-c3ccccc3)nc3ccccc23)CC1, the “activity change, negative = inhibition” value is reported as -8.09%. With O=S(=O)(c1ccccc1F)N1CCN(c2nc(-c3cccs3)nc3ccccc23)CC1 the “activity change, negative = inhibition” value was -14.7%. With O=S(=O)(c1ccc(Cl)cc1)N1CCN(c2nc(-c3cccc(Br)c3)nc3ccccc23)CC1 the “activity change, negative = inhibition” value was 2.53%. With O=S(=O)(c1ccccc1C(F)(F)F)N1CCN(c2nc(-c3cccs3)nc3ccccc23)CC1 the “activity change, negative = inhibition” value was -3.95%. In the case of O=S(=O)(c1ccc2c(c1)OCCO2)N1CCN(c2nc(-c3cccs3)nc3ccccc23)CC1, the “activity change, negative = inhibition” value is reported as -4.11%. With O=S(=O)(c1ccc(Br)cc1)N1CCN(c2nc(-c3ccccc3)nc3ccccc23)CC1 the “activity change, negative = inhibition” value was -12.8%. For S=C(NCCCc1cnc[nH]1)NCCCN(Cc1ccc(Cl)c(Cl)c1)c1ccc(Br)cn1, the “activity change, negative = inhibition” value was -6.2%. For CC(C)(C)c1ccc(S(=O)(=O)N2CCN(c3nc(-c4cccs4)nc4ccccc34)CC2)cc1, the “activity change, negative = inhibition” value was -12.9%. For O=S(=O)(c1ccc(Br)cc1)N1CCN(c2nc(-c3cccs3)nc3ccccc23)CC1, the “activity change, negative = inhibition” value was -8.57%. Cc1ccc(S(=O)(=O)N2CCN(c3nc(-c4ccc(F)cc4)nc4cc(Cl)ccc34)CC2)cc1 was tested, and the “activity change, negative = inhibition” value was -11.1%. O=S(=O)(c1cccc(Br)c1)N1CCN(c2nc(-c3cccs3)nc3ccccc23)CC1 was tested, and the “activity change, negative = inhibition” value was -6.89%. For O=S(=O)(c1cccc(C(F)(F)F)c1)N1CCN(c2nc(-c3cccs3)nc3cc(Cl)ccc23)CC1, the “activity change, negative = inhibition” value was -16.1%. In the case of O=S(=O)(c1cccc(Cl)c1)N1CCN(c2nc(-c3cccs3)nc3ccccc23)CC1, the “activity change, negative = inhibition” value is reported as -10.8%. In the case of O=S(=O)(c1ccc(Cl)cc1)N1CCN(c2nc(-c3ccc(F)cc3)nc3cc(Cl)ccc23)CC1, the “activity change, negative = inhibition” value is reported as -2.54%. With O=S(=O)(c1ccc(F)cc1)N1CCN(c2nc(-c3ccccc3)nc3ccccc23)CC1 the “activity change, negative = inhibition” value was -9.18%. With CCOc1ccc(S(=O)(=O)N2CCN(c3nc(-c4ccccc4)nc4ccccc34)CC2)cc1OCC the “activity change, negative = inhibition” value was -8.78%. With O=[N+]([O-])c1cccc(S(=O)(=O)N2CCN(c3nc(-c4ccccc4)nc4ccccc34)CC2)c1 the “activity change, negative = inhibition” value was -5.88%. NS(=O)(=O)c1ccc(S(=O)(=O)N2CCN(c3nc(-c4ccccc4)nc4ccccc34)CC2)cc1 was tested, and the “activity change, negative = inhibition” value was -14.3%. With O=S(=O)(c1ccc(C(F)(F)F)cc1)N1CCN(c2nc(-c3ccccc3)nc3ccccc23)CC1 the “activity change, negative = inhibition” value was -13.6%.
